INS-1E GSIS act: primary screen for activators of insulin secretion dependent on glucose, INS-1E cells, GLuc reporter luminescence; INS-1E GLuc reporter insulin secretion, 2-3 h; activation, % at 16.6 µM; 370,000 tested, 0.61% active; AID 743287;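 active = lowest replicate activation of at least 40%, so every replicate reaches that level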;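 also: 0% = median of neutral control wells and 100% = median of IBMX positive control wells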
Wnt act: Wnt/beta-catenin pathway activation | Wnt/beta-catenin reporter cell assay, activator, plate reader | activation, % at 9.35 µM | 300,000 tested, 1.2% active | AID 743398; in the data active = activation above about 30%, passing the limit was not always enough; inconclusive = no clear call, values can overlap the other calls;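 also: 0% = neutral control wells and 100% = positive control wells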
Env fusion inh: inhibitors of HIV Env-mediated cell fusion; HeLa-JRFL Env/CEM21 cell fusion, luciferase; inhibition, % at 12.3 µM; 360,000 tested, 1.1% active; AID 651610;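 active = mean replicate inhibition score of at least 50 and every replicate individually at or above 50; inconclusive = only one of the two criteria met; inactive = mean below 50 and not all replicates reaching 50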;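 also: 0% = plate neutral controls and 100% = maraviroc near 300 nM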
CFTR F508del cor: correctors of CFTR F508del function in bronchial epithelial cells | CFBE cells, YFP halide quenching; stimulated with forskolin plus potentiator P3; % fluorescence drop versus neutral controls | activity (quench increase), % at 7.58 µM | 350,000 tested, 0.36% active | AID 720511;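 active = mean added fluorescence quench of at least 8% versus neutral control, with both replicates also reaching 8%; inconclusive = only one of the mean or replicate conditions met; inactive = mean below 8% and not both replicates reaching 8%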;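 also: cells transiently co-express mutant CFTR-F508del with the halide-sensitive YFP; corrector assay measuring rescue of mutant channel to the surface after 24 h compound exposure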
MITF act: activators of MITF-driven TRPM1 promoter activity in SK-MEL-5 cells; SK-MEL-5 TRPM1-promoter luciferase, 24 h; % of positive control, neutral wells = 0; activation, % at 12.5 µM; 300,000 tested, 0.75% active;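 active = mean activation of at least 80% with every replicate also reaching 80%; inconclusive = mean reaches 80% but some replicate falls short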;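 also: 0% = neutral control wells and 100% = parthenolide positive control wells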
The depositor's hits bear a star; u = inconclusive; x = not tested or not shown; ! = a repeat was not active; [ ] = dose if it differs, or a comment. An excerpt weighted towards active compounds, which were near 2.7% of everything screened.

SMILES | INS-1E GSIS act | Wnt act | Env fusion inh | CFTR F508del cor | MITF act
Oc1ccccc1C=NN=Cc1c(O)ccc2ccccc12 | x | 48* | -94 | 0 | 29
C[C@@H]1CN([C@H](C)CO)S(=O)(=O)c2ccc(C#Cc3ccc(F)cc3)cc2O[C@@H]1CN(C)S(=O)(=O)c1ccc(F)cc1 | -1 | x | 28[16.7 µM] | 4 | x
COCC(=O)N1CC(=O)N2[C@H](CO)[C@H](c3ccc(C#CC4CCCCC4)cc3)[C@H]2C1 | 4 | x | x | 1 | x
CC(C)(C)CC(C)(C)N=C1Nc2cc(Cl)c(Cl)cc2NC12C[C@H]1CCC(=O)N3CC[C@@H](C2)[C@@H]13 (stereo not given in full) | x | -14 | 58* | -2 | -2
COC(=O)[C@]12C[C@H](CC(=O)N3CCN(C(=O)c4ccco4)CC3)C(=O)N(CCC3=CCCCC3)C1=C[C@H](C(C)(C)C)O[C@@H]2C | 1 | -3 | 74* | -3 | x
CCOc1ccccc1C=NNc1ccc([N+](=O)[O-])cn1 | 29 | -2 | 14 | -1 | -7
O=C(Nc1nccs1)C(Br)C(Br)c1ccccc1 (stereo not given) | 6 | 37* | -72 | -2 | 54
CN(c1ccccc1)c1nc(N)c([N+](=O)[O-])c(N2CCOCC2)n1 | 45* | 2 | 5 | 1 | 21
CN(CC(=O)Nc1cccc(F)c1)C(=O)CCNC(=O)c1ccc(Br)cc1 | -11 | 5 | 10 | 0 | 13
Cc1ccc(C)c(C2NC(=O)c3ccccc3N2)c1 (stereo not given) | 5 | -5 | -138 | 8.8* | -2
CCN(C[C@H]1N[C@@](C)(C(=O)OC)[C@H]2C(=O)N(Cc3ccccc3)C(=O)[C@@H]12)S(=O)(=O)c1ccc(F)cc1 | -1 | -1 | 37 | 0 | 7
OC1CCCN(c2c3c(nc4cc(-c5cccc(F)c5)nn24)CCCC3)C1 (stereo not given) | 53 | 14 | -10 | 2 | 87*
O=C(Nc1ccccc1)c1cn(CCBr)cn1 | -18 | 50* | -17 | -1 | x
COc1ccc2c3c([nH]c2c1)[C@@H](CO)N(C(=O)c1cccc(F)c1)CC31CN(S(=O)(=O)c2cccs2)C1 | -42 | x | x | x | x
O=c1[nH]c2c(cnn2-c2ccc(Cl)cc2)c(=O)n1-c1cccc(Cl)c1 | 10 | 8 | 62* | 1 | 1
Cn1c(/C(C#N)=C(\O)c2ccc([N+](=O)[O-])s2)nc2ccccc21 | -18 | 5 | -6 | 2 | 12
Cc1ccc(C(=O)c2c3ccccc3[n+]([O-])n2CCO)cc1 | 48* | 3 | -19 | 1 | -2
COc1ccc(S(=O)(=O)N(C(=O)C(C)C)c2ccc3oc(=O)sc3c2)cc1 | -1 | -2 | x | 11* | -5
COc1cccc(-c2noc(C3CCCN(S(=O)(=O)c4cccc(Cl)c4C)C3)n2)c1 (stereo not given) | x | x | 112* | x | 24
CCN1[C@@H]2c3cccc(=O)n3C[C@@H]2[C@@H](CO)[C@@H]1C(=O)N1CCc2ccccc2C1 | 2 | x | x | -1 | x
C[C@@H]1CN([C@H](C)CO)C(=O)c2cc(NS(=O)(=O)c3ccc(Cl)cc3)ccc2O[C@@H](C)CCCCO[C@@H]1CN(C)Cc1ccc(C(=O)O)cc1 | -5 | x | -25[16.7 µM] | 0 | x
CCN(CC)c1ccc(C2C3CCCCC3(O)CCN2C(=O)c2cccs2)cc1 (stereo not given) | -16 | x | x | x | 6
CC(CN(C)Cc1ccccc1)OC(=O)c1ccccc1F (stereo not given) | 49* | -3 | 0 | x | -2
N#C/C(=C\c1c(N2CCCCCC2)nc2ccccn2c1=O)C(N)=O | 40* | -2 | 3 | 2 | -4
CCOc1ccc(CCNC(=O)COC(=O)CSc2ccccc2C)cc1OCC | 57* | -2 | 6 | -5 | 0
SMILES | INS-1E GSIS act | Wnt act | Env fusion inh | CFTR F508del cor | MITF act
Cc1ccc(C(=O)O/N=C(\N)c2ccccn2)cc1 | 4 | 0 | 62* | -1 | -69
C[C@@H]1CCCCO[C@H](CN(C)CC2CC2)[C@H](C)CN([C@H](C)CO)C(=O)c2cc(NC(=O)C3CCCCC3)ccc2O1 | 2 | x | 23[16.7 µM] | 0 | x
CCc1cccc(CC)c1NC(=O)CSc1nnc(C2CC2)n1C | 45* | 4 | -12 | -1 | -8
Cc1cccc2c(N=NC(=O)c3ccc(NS(=O)(=O)c4cccs4)cc3)c(O)[nH]c12 | 4 | 18 | -1 | 1 | 34
O=C(Nc1ccccc1C(=O)NC(Cc1ccccc1)C(=O)NC1CCCCC1)c1ccccc1 (stereo not given) | -16 | x | 66* | x | 14
C[C@@H]1CN([C@@H](C)CO)C(=O)c2cc(NC(=O)NC3CCCCC3)ccc2O[C@H]1CN(C)C(=O)Nc1cccc2ccccc12 | 13 | x | -26[16.7 µM] | -2 | x
C[C@@H]1CCCCO[C@@H](CN(C)C(=O)NC2CCCCC2)[C@H](C)CN([C@H](C)CO)C(=O)c2cc(NC(=O)c3ccncc3)ccc2O1 | -20 | x | -90[16.7 µM] | 2 | x
O=C(Nc1ccccc1)N1CCCCN2[C@@H](CO)[C@H](c3ccc(C#Cc4ccccc4)cc3)[C@@H]2C1 | -29 | x | x | 8.1* | x
Cc1ccc(S(=O)(=O)N[C@@H]2C=C[C@@H](CC(=O)NC3CCCCC3)O[C@H]2CO)cc1 | -5 | x | -5[16.7 µM] | 0 | x
CO[C@H]1CN(C)C(=O)c2cc(NS(=O)(=O)c3ccc(C)cc3)ccc2OC[C@H](C)N(C)C[C@H]1C | 14 | x | x | 1 | x
CCC(=O)N1CCN(c2ccc(-n3c(=O)ccc4cnc5ccc(-c6cnc7ccccc7c6)cc5c43)cc2C(F)(F)F)CC1 | -16 | -4 | 59* | -4 | x
O=C(C[C@@H]1C[C@@H]2c3cc(NS(=O)(=O)c4ccc(F)cc4)ccc3O[C@@H]2[C@H](CO)O1)NCC1CC1 | -8 | x | -14[16.7 µM] | -3 | x
Cc1ccc(S(=O)(=O)N(C)C[C@@H]2Oc3ccc(NC(=O)CCCN(C)C)cc3C(=O)N([C@@H](C)CO)C[C@@H]2C)cc1 | 1 | x | x | -1 | x
CO[C@H]1CN(C)C(=O)c2cc(NC(=O)c3ccc(F)cc3)ccc2OC[C@H](C)N(C(=O)CN(C)C)C[C@@H]1C | 0 | x | 62*[16.7 µM] | -2 | x
Clc1ccccc1-c1nc(-c2ccncc2)no1 | -6 | 49*! | -19 | 5 | 36
CO[C@@H]1CN(C)C(=O)c2cc(NC(=O)NC(C)C)ccc2OC[C@@H](C)N(C(=O)CC2CC2)C[C@@H]1C | 3 | x | -6[16.7 µM] | 2 | x
COc1ccc(-c2nc(C(=O)O)cs2)cc1OC | 71* | 0 | 9 | 2 | -2
CCC(=O)N1C[C@H](C)[C@@H](OC)CN(C)C(=O)c2cc(NC(=O)C3CCCCC3)ccc2OC[C@@H]1C | 1 | x | x | -1 | x
O=C(Nc1ccc2oc(-c3ccccc3)nc2c1)C1CCCO1 (stereo not given) | 2 | 24 | -60 | -1 | 88*
C[C@@H]1CCCCO[C@H](CN(C)S(C)(=O)=O)[C@@H](C)CN([C@H](C)CO)C(=O)c2cc(NS(=O)(=O)c3cccs3)ccc2O1 | -6 | x | 6[16.7 µM] | -2 | x
CCCCOC(=O)c1ccc(-c2ccc(/C=N/NC(=S)NCC)o2)cc1 | 159* | 2 | -49 | x | -4
CO[C@@H]1CN(C)C(=O)c2cc(NC(=O)C3CC3)ccc2OC[C@H](C)N(CC2CCCC2)C[C@@H]1C | 8 | x | x | -1 | x
O=C(Nc1ccccc1O)c1cc2cc(Br)ccc2oc1=O | 3 | u | -26 | -2 | 101*
CC(=O)Nc1ccc(S(=O)(=O)N(C)Cc2ccccc2)cc1 | 3 | -3 | -4 | 2 | 1
COc1ccc(S(=O)(=O)Nc2ccc3c(c2)CC(=O)N([C@@H](C)CO)C[C@@H](C)[C@H](CN(C)Cc2ccc(C(F)(F)F)cc2)O3)cc1 | -26 | x | 73*[16.7 µM] | 7 | x
SMILES | INS-1E GSIS act | Wnt act | Env fusion inh | CFTR F508del cor | MITF act
O=C(Nc1nccs1)[C@H]1[C@H](CO)[C@H]2Cn3c(cccc3=O)[C@@H]1N2C(=O)C1CCCCC1 | 3 | x | x | -1 | x
Cc1ccc2c(C)nc(Nc3nc(CSc4nnnn4-c4ccccc4)cc(=O)[nH]3)nc2c1 | -6 | x | 70* | x | -28
C#Cc1ccc(C(=O)Nc2ccc(N3CCC(C)CC3)c(C(N)=O)c2)cc1 | 8 | -3 | 32 | 16* | x
CCCc1cc(C(N)=O)c(NC(=O)C2CCCO2)s1 (stereo not given) | -8 | x | -10 | x | 0
O=C(C[C@@H]1CC[C@@H](NS(=O)(=O)c2ccccc2)[C@@H](CO)O1)N1CCN(c2ccccc2)CC1 | 15 | x | x | 2 | x
CO[C@H]1CN(C)C(=O)c2ccc(NC(=O)c3ccc(F)cc3)cc2OC[C@H](C)N(C)C[C@@H]1C | 12 | x | x | -2 | x
O=C(NN/C(=N/S(=O)(=O)c1ccc(Cl)cc1)c1ccccc1)c1cccc(Cl)c1 | 20 | 33* | -103 | 4 | 43
CN(C(=O)c1cccc(NC(=O)Cc2cccc(NC(=O)C3CCCN(C(=O)C4CCC4)C3)c2)c1)C1CCC1 (stereo not given) | -7 | 1 | 85* | 2 | 4
